Screening results deposited in PubChem BioAssay by National Center for Advancing Translational Sciences (NCATS).
This is a sample that favours compounds with a hit; in the whole collection about 7.3% have one here.
NPC1 prom act: activates the NPC1 promoter; Huh7 NPC1 promoter luciferase reporter, 24 h; 320,000 compounds, 2.4% hits; Potency, µM (top dose mostly 9.22 µM), for the others: at the highest dose activation, usual class: activators; further: % of control where 0% means no effect; nearly all actives have a fitted effect of over 60% in size
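Stable NPC1-promoter luciferase Huh7 line; cpd (DMSO) 24 h, 37 °C, 5% CO2; Amplite luciferase reagent 10 min RT; luminescence readout. qHTS format.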
FLuc counter: counter-screen for miR-21 project: firefly luciferase inhibitors or activators. 360,000 compounds, 6.9% hits. Potency, µM (highest dose often 57.5 µM), for the others: top-dose activity change, negative = inhibition, most hits filed as inhibitors. P08659. AID 588342. purified FLuc, Km substrates, luminescence inhibition;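 further: plate controls were vehicle for no effect and reference inhibitor for full effect; nearly all actives have a fitted effect of over 55% in size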
Target sequence (P08659 whole entry, looked up): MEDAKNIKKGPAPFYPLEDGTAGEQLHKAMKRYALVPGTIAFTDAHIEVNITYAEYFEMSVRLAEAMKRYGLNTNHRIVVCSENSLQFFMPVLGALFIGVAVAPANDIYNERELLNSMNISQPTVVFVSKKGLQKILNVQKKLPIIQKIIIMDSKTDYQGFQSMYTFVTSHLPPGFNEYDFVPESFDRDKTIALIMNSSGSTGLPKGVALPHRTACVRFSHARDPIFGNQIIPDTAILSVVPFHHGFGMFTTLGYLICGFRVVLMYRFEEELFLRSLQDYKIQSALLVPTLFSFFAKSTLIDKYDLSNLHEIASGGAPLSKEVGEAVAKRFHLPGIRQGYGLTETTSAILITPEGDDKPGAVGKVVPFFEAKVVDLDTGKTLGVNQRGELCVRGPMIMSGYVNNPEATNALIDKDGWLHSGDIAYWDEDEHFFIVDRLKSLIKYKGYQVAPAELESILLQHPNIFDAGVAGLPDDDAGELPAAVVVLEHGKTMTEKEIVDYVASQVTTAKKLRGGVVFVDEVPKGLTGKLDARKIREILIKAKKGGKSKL
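Purified P. pyralis luciferase (10nM final) with 10uM D-luciferin and 10uM ATP (Km levels) in 50mM Tris acetate pH 7.5, 10mM Mg acetate, 0.01% Tween-20, 0.05% BSA; qHTS 6-point titration, ~60 µM downward; luminescence read.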
uPA generation: blocks generation of uPA at the cell surface; cell surface uPA generation assay, qHTS; Potency, µM (doses to about 38.3 µM), for inactives: at the highest dose activity change, negative = inhibition, usual class: inhibitors; 330,000 compounds, 0.31% hits; active means well fitted inhibition curve with a large enough effect; inconclusive means small, poorly fitted or top-dose-only effect; inactive means no such curve, though single readings can be large or run the other way; tested in mouse RAW 264.7 cells; further: on the % scale 0 is the no-effect control and ±100 the full control effect; nearly all actives have a fitted effect of over 55% in size
Rab9 promoter act: activates the Rab9 promoter | Potency, µM (series often up to 9.22 µM), for inactives: at the top dose activation, negative = inhibition, usual class: activators | AID 485297 | Huh7 Rab9 promoter-luciferase reporter, luminescence, 24 h | 320,000 compounds, 2.8% hits; further: % of control where 0% means no effect; nearly all actives have a fitted effect of over 60% in size
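Luminescence from Amplite-detected luciferase (10 minutes, ambient) reports Rab9 promoter activation. Before that, stable Rab9-luciferase Huh7 cells (1500/well, reduced-serum OP-MEM I plus 10% FBS) were exposed to compound for 24 hours at 37C.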
ELG1 genotoxic: genotoxicity induction in ELG1-luciferase HEK293T cells. HEK293T ELG1-luciferase reporter, luminescence, 16 h. Potency, µM (series often up to 46 µM), without a hit: at the highest dose activity change, positive = activation, actives largely listed as activators. 330,000 compounds, 1.3% hits. AID 504466; further: % of control where 0% means no effect; nearly all actives have a fitted effect of over 60% in size
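After overnight (16 hr) compound treatment at 37 °C, ELG1-luciferase HEK293T cells were lysed with ONE-Glo; luminescence quantified 30 min later at room temperature.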
SMN2 splice up: SMN2 splice variant enhancement | HEK293 SMN2-luciferase splicing reporter, luminescence, 30-36 h | Potency, µM (series often up to 46.1 µM), for inactives: at the highest dose activity change, positive = activation, hits mostly activators | 210,000 compounds, 2.8% hits; further: % of control where 0% means no effect; nearly all actives have a fitted effect of over 55% in size
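HEK293 cells carry an SMN2 […]–luciferase reporter in which exon 7 inclusion puts luciferase in frame. Cells were plated 10-12 h before compound addition, then incubated 30-36 h at 37C. ONE-Glo luminescence was read; sodium butyrate at 4.5 mM final served as control.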
Numbers without * were called inactive; ? = inconclusive; . = not tested or not shown; [ ] = dose if it differs, or a comment. Unless noted, the call rests on the fitted dose curve; in most records, active means well fitted curve in the direction sought with a large enough effect; inconclusive means small, poorly fitted or top-dose-only effect, or another doubt; inactive means no such curve, though single readings can be large; an effect the other way counts as inactive or inconclusive. Potency means the concentration at half of the fitted maximal effect.

SMILES	NPC1 prom act	FLuc counter	uPA generation	Rab9 promoter act	ELG1 genotoxic	SMN2 splice up
CCCCC/C=C\C/C=C\CCCCCCCCCC(=O)NCCc1ccc(O)c(O)c1	.	.	.	.	.	1%
Oc1c(Cl)c(Cl)c(Cl)c(Cl)c1Cl (tested in a mixture with another compound)	.	.	.	.	.	-16%[9.22 µM]
O=C(NCc1ccccc1)c1onc(CSc2ccccc2)c1C(=O)NCC1CC1	-8%	-4%	?	-6%	-14%	.
O=C(CCCOc1ccc(Cl)cc1Cl)N1CCC2(CC1)OCCO2	4%	?	.	5%	?	22%
O=C(C1CC(c2ccccc2O)=NO1)N1CCC2(CC1)OCCO2 (stereo unspecified)	3.5µM*	11µM*	.	?	16µM*	?
Cc1cc(C=C2C(=O)NC(=S)NC2=O)c(C)n1-c1ccc2c(c1)OCO2	3%	3.4µM*	-10%	-3%	-4%	19%
Cc1nc2ccc(P(=O)(O)O)cc2s1	-2%	-8%	.	0%	4%	-13%
CC(C)[N+](=O)[O-]	.	.	.	.	.	2%
CNC(=O)Oc1ccc(C(=O)N2c3ccccc3NC(=O)C2C)cc1 (stereo unspecified)	-4%	2%	-22%	-4%	0%	.
CC(C)c1ccc(-n2c(O)c(/C=N/NC(=O)c3ccccc3O)c(=O)[nH]c2=S)cc1	5%	27µM*	0%	2%	0%	.
CC(C)(C)C(=O)Nc1ccc(-c2csnn2)cc1	?	24µM*	?	2.8µM*	?	.
CCC1CCCCN1S(=O)(=O)c1ccc(NC(=O)c2ccncc2)cc1 (stereo unspecified)	-26%	-2%	?	-24%	-11%	.
CC(=O)c1ccc(NC(=O)c2cc(CC(C)C)on2)cc1	5%	?	-11%	0%	18µM*	0%
Cc1cc2oc(=O)cc(-c3cc4ccccc4o3)c2cc1OC(=O)N(C)C	-13%	2%	1%	-5%	1%	.
CCOC(=O)c1ccsc1NC(=O)CCS(=O)(=O)c1ccccc1	-9%	-1%	?	9%	-3%	.
COC(=O)C(O)(c1ccc(NC(=O)c2cccs2)cc1)C(F)(F)F (stereo unspecified)	26%	15µM*	5%	?	17%	.
CCCCNc1c(-c2cccc(-c3ccc(OC)cc3)c2)nc2ccc(C)cn12	16%	9.5µM*	?	10%	-5%	.
CCCCCC[C@H]1C(=O)O[C@H](C)[C@H](NC(=O)c2cccc(NC=O)c2O)C(=O)O[C@@H](C)[C@H]1OC(=O)CC(C)C	.	.	.	.	.	-61%[20.6 µM]
CCN(CC)C(=O)c1ccc(NC(=O)c2c(C)noc2C)cc1	-1%	3%	3%	-2%	5%	.
CCOC(=O)c1cccc(NC(=O)c2c(O)[nH]c(=O)[nH]c2=O)c1	.	.	-22%	.	.	.
Cc1ccc(O)cc1C	.	.	.	.	.	1%
O=C(Cn1cc(C(=O)c2ccccc2F)c2ccccc21)NCc1ccco1	4%	-1%	-8%	8%	6%	-6%
Cc1cc(C=C2C(=O)N(C)C(=S)N(C)C2=O)c(C)n1C1CCCC1	0%	2.4µM*	3%	-9%	?	-14%
[N-]=[N+]=NCC(=O)c1c[nH]c(=O)[nH]c1=O	.	.	.	.	.	-16%[9.22 µM]
CNC(=O)Oc1ccc2c(c1)C(=O)c1ccccc1CO2	2%	11µM*	-2%	-4%	15%	-58%
SMILES	NPC1 prom act	FLuc counter	uPA generation	Rab9 promoter act	ELG1 genotoxic	SMN2 splice up
CC1=NN(c2ccccc2)C(=O)C1/C=C1/C(=O)NC(=O)N(c2cccc(C)c2)C1=O (stereo unspecified)	-1%	13µM*	.	-6%	-4%	-11%
COc1cc(/C=C/c2nc3ccccc3c(=O)n2-c2cccc(O)c2)ccc1O	-8%	?	-1%	0%	4%	.
Cc1ccc(Sc2ccc(C=C3C(=O)N(C)C(=O)N(C)C3=O)o2)cc1	1%	15µM*	0%	25%	6%	-3%
O=C(CN1C(=O)S/C(=C\C=C\c2ccccc2)C1=O)Nc1ccccc1C(=O)O	1%	27µM*	-16%	10%	3%	.
N#CS.N=C=S.N=C=S.[Cu].[NH2-].[NH2-].[NH2-].[NH2-].c1ccc2ncccc2c1	.	.	.	.	.	-9%[9.22 µM]
CNC(=O)Oc1cccc(-c2cn3cc(OC(=O)NC)ccc3n2)c1	3.5µM*	3.8µM*	-7%	?	21µM*	13µM*
CC(=O)Nc1nnc(SCC(=O)NCCOc2ccccc2)s1	5%	2%[2.3 µM]	5%	?	-2%	8%
O=C(O)c1cc(N=Nc2ccc([As](=O)(O)O)cc2)ccc1O	.	.	.	.	.	-1%[9.22 µM]
c1ccc2c([C@@H]3CCN(CCN4CCOCC4)C3)c[nH]c2c1	.	.	.	.	.	5%[9.22 µM]
COc1ccccc1N=Nc1ccc(N)c(C)c1	26%	15µM*	-5%	11%[1.84 µM]	?	.
Cc1c(C(=O)N2CCOCC2)sc2nc(-c3ccccc3)cn12	4µM*	17µM*	-1%	2.5µM*	?	?
CC(C)(C)C(=O)c1cn(CC(=O)NCc2ccco2)c2ccccc12	?	?	1%	3.2µM*	?	14µM*
